# Experimental data as given in PubChem BioAssay (NCATS).
# Records with an inconclusive call do not appear. A call without a number means that no potency is given here. Active and inactive are the calls of the source. The call rests on the fitted dose curve; in most records, active means well fitted curve in the direction sought with a large enough effect; inconclusive means small, poorly fitted or top-dose-only effect, or another doubt; inactive means no such curve, though single readings can be large; an effect the other way counts as inactive or inconclusive.
# Legend:
# [1] = target: Glutathione peroxidase 1 (Homo sapiens) (UniProt P07203); assay: Primary qHTS Assay for Inhibitors of Recombinant Selenoprotein Glutathione Peroxidase 1 (GPX1) (AID 1845191); further: nearly all actives have a fitted effect of over 65% in size
# Chain of Glutathione peroxidase 1 (Homo sapiens) (P07203 whole entry, looked up): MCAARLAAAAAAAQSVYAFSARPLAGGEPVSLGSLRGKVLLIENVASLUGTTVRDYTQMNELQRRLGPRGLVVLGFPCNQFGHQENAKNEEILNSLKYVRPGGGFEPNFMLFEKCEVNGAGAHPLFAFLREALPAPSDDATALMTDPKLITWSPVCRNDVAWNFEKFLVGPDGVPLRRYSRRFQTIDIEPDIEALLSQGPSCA
# Outline: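 NADPH consumption tracked by fluorescence at 340/450 nm between t=0 and t=15 min, room temperature. Final mix: 10 nM GPX1, 100 nM glutathione reductase, 1 mM GSH, 0.5 mM NADPH, 0.5 mM cumene hydroperoxide, 0.01% BSA; 30 min compound–enzyme preincubation.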
# [2] = target: Phospholipid hydroperoxide glutathione peroxidase GPX4 (Homo sapiens) (UniProt P36969); assay: Primary qHTS Assay for Inhibitors of Recombinant Selenoprotein Glutathione Peroxidase 4 (GPX4) (AID 1845192); further: nearly all actives have a fitted effect of over 65% in size
# Chain of Phospholipid hydroperoxide glutathione peroxidase GPX4 (Homo sapiens) (P36969 whole entry, looked up): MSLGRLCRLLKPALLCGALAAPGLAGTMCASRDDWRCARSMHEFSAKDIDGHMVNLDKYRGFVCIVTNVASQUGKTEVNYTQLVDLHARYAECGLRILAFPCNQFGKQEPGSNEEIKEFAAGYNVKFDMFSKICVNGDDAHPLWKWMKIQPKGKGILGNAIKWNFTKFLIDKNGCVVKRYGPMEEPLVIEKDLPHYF
# Outline: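 NADPH consumption followed by fluorescence at 340/450 nm, t=0 and after 15 min at room temperature. Reaction started with cumene hydroperoxide (0.5 mM final) after 30 min compound–GPX4 preincubation; final 200 nM GPX4, 100 nM GR, 1 mM GSH, 0.5 mM NADPH.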
# [3] = target: Luciferin 4-monooxygenase (Photinus pyralis) (UniProt P08659); assay: Primary firefly luciferase (FLuc) qHTS assay for identification of artifact compounds. (AID 1845220); further: nearly all actives have a fitted effect of over 60% in size
# Outline: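 Compounds sat 15 min at room temperature with 10 uM luciferin and 10 uM ATP (pH 7.6 Tris acetate). Firefly luciferase (10 nM final) was then added, and luminescence was read 5 min later. Data normalized to no-enzyme and DMSO controls were Hill-fitted.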
# [4] = Primary fluorescence-based thiol-reactive (MSTI) qHTS assay for identification of artifact compounds. (AID 1845221);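 further: series mostly up to about 54 µM; thiol-reactive compounds lower the probe fluorescence signal; nearly all actives have a fitted effect of over 65% in size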
# Outline: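 First, 4 uM MSTI in 2% DMSO/PBS pH 7.4 was dispensed; next, compounds were added; then plates sat 1 h at room temperature without light. Finally, emission at 598 nm was recorded.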
# [5] = test system: Nanoluciferase (engineered Oplophorus gracilirostris luciferase); assay: Primary Nanoluciferase (NLuc) qHTS assay for identification of artifact compounds. (AID 1845222); further: series mostly up to about 54 µM
# Outline: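 Luminescence from secreted NLuc (filtered, 1:55-diluted S16 cell medium) read 5 min after Nano-Glo substrate; compounds preincubated 15 min, RT. Hill fits of inhibition normalized to DMSO and no-enzyme.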
# [6] = Primary redox qHTS assay for identification of artifact compounds. (AID 1845223)
# Outline: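 Redox-cycling detection via DTT (250 uM final) oxidation coupled to Amplex Red (25 uM)/HRP (250 mU/mL) in HBSS. 15 min preincubation plus 30 min after DTT, room temperature. Ex/Em 525/598 nm; 4-parameter Hill fit against DMSO and 10 uM DA3003.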
# [7] = target: Cytochrome P450 3A4 (Homo sapiens) (UniProt P08684); assay: qHTS for inhibitors of CYP3A4 against the NCATS DSHEA and TCM libraries (AID 1919971);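 further: inhibition lowers luminescence from luciferin made by CYP3A4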
# Chain of Cytochrome P450 3A4 (Homo sapiens) (P08684 whole entry, looked up): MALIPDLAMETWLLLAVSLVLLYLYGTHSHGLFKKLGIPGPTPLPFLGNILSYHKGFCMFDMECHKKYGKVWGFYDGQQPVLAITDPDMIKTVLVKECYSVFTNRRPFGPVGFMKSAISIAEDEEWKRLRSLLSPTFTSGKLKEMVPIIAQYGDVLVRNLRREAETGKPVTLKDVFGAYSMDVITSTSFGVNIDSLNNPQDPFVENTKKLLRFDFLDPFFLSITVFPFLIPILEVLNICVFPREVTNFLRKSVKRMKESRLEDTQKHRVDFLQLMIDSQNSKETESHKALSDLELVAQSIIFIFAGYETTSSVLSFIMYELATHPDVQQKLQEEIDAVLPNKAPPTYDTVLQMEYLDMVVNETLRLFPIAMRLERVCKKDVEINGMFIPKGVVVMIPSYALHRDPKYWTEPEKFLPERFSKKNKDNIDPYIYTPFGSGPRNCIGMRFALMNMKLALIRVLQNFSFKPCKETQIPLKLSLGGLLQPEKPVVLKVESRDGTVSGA
# Description: Assay Development and Screening Technology Laboratory (ADST)
# National Center for Advancing Translational Sciences (NCATS), Rockville, MD
# National Institute of Health (NIH), Bethesda, Maryland
# Dietary Supplements and Natural Products have minor oversight of their safety and efficacy. We assembled a collection of Dietary Supplements and Natural Products (DSNP) as well as Traditional Chinese Medicinal (TCM) Plant extracts, which were screened against an in vitro panel of assays, including a liver cytochrome p450 enzyme panel, CAR/PXR signaling pathways, and P-gp transporter assays, to assess their activity. This pipeline facilitated the interrogation of Natural Product-Drug Interaction (NaPDI) through prominent metabolizing pathways. In addition, we compared the activity profiles of the DSNP/TCM substances with those of an approved drug collection. Many of the approved drugs have well-annotated mechanisms of action (MOA) while the MOAs for most of the DSNP and TCM samples remain unknown. […] Overall, we highlight four significant bioactivity profiles (measured by p-values) as examples of this prediction. […] To profile potential P-gp activity, a differential cell viability was measured against two cell lines: a parental KB-3-1 human cervical adenocarcinoma cell line and the drug-resistant subline KB-8-5-11 that overexpresses P-gp. […]
# 9; Read; Luminescence; ViewLux plate reader. […]
# [8] = target: Cytochrome P450 2D6 (Homo sapiens) (UniProt P10635); assay: qHTS for inhibitors of CYP2D6 against the NCATS DSHEA and TCM libraries (AID 1919972)
# Chain of Cytochrome P450 2D6 (Homo sapiens) (P10635 whole entry, looked up): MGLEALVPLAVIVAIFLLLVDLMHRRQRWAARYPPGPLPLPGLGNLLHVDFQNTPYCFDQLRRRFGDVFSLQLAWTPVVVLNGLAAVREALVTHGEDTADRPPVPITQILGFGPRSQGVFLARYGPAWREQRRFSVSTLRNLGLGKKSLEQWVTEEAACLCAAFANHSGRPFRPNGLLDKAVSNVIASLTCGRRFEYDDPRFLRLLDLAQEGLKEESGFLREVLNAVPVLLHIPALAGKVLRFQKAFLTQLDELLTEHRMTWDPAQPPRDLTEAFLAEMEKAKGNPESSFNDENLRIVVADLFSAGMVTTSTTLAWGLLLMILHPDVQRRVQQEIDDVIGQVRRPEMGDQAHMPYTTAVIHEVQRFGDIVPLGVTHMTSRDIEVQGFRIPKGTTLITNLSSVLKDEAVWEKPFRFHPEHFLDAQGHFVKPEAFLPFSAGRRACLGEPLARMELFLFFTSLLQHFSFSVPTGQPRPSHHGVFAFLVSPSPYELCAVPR
# Outline: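 qHTS, concentration–response format with most substances from 19.5 nM. CYP2D6 + pro-luciferin substrate, 15 min with compound, then 1x NADPH regen, 30–45 min RT dark. Glo detection 30 min, luminescence. Quinidine control.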
# [9] = target: Cytochrome P450 2C19 (Homo sapiens) (UniProt P33261); assay: qHTS for inhibitors of CYP2C19 against the NCATS DSHEA and TCM libraries (AID 1919974); details: CYP2C19 enzyme inhibition, luminescence qHTS;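 further: luminescence from luciferin released by CYP2C19 oxidation of a pro-luciferin substrate; potency means the concentration at half of the fitted maximal effect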
# Chain of Cytochrome P450 2C19 (Homo sapiens) (P33261 whole entry, looked up, canonical isoform): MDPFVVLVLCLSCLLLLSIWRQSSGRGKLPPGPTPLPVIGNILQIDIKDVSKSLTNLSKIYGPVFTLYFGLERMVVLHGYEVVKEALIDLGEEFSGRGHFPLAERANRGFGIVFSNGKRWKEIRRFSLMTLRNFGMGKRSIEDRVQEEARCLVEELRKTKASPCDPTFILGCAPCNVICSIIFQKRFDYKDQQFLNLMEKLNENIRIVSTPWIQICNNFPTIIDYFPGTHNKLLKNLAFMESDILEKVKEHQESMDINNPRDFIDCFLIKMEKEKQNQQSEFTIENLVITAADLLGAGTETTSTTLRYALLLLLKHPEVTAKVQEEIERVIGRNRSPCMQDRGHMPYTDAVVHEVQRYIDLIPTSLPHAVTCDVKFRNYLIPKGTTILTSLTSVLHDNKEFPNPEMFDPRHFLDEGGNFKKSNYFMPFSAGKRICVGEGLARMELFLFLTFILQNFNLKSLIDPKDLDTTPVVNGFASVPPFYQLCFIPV
# Outline: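 Isoform-specific enzyme and substrate levels; enzyme-free wells as background. Reaction: 1x NADPH regenerating system, 30-45 min, room temperature, shielded from light; luminescent detection reagent added, 30 min.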
# [10] = KB-3-1 P-gp reporter qHTS against the NCATS DSHEA and TCM libraries (AID 1919975)
# Outline: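 CellTiter-Glo luminescence viability readout; KB-3-1 parental cells, 500/well, attached ~4 h, then compound for ~72 h, 37C, 5% CO2. Bortezomib intraplate control.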
compound,measurement,setting,value
COc1cc(/C=C/C(=O)N2CCN(CC(=O)N3CCCC3)CC2)cc(OC)c1OC,Potency,[1],inactive
same,Potency,[2],inactive
same,Potency,[3],inactive
same,outcome,[4],inactive
same,Potency,[5],inactive
same,outcome,[6],inactive
NS(=O)(=O)c1ccc(-n2nc(C(F)(F)F)cc2-c2ccc(Cl)cc2)cc1,Potency,[1],inactive
same,Potency,[2],inactive
same,Potency,[3],inactive
same,outcome,[4],inactive
same,Potency,[5],inactive
same,outcome,[6],inactive
CC(=O)O[C@H]1C[C@@]2(C)[C@@H](C[C@@H](O)[C@H]3[C@@]4(C)CC[C@@H](O)[C@@H](C)[C@@H]4CC[C@@]32C)/C1=C(\CCC=C(C)C)C(=O)O,Potency,[1],inactive
same,Potency,[2],inactive
same,Potency,[3],inactive
same,outcome,[4],inactive
same,Potency,[5],inactive
same,outcome,[6],inactive
CC1(C)S[C@@H]2[C@H](NC(=O)[C@H](N)c3ccc(O)cc3)C(=O)N2[C@H]1C(=O)O,Potency,[2],inactive
same,Potency,[3],inactive
same,Potency,[5],inactive
same,outcome,[6],inactive
O=C(O)c1cc(O)c(O)c(O)c1,outcome,[7],inactive
same,outcome,[8],inactive
same,Potency,[9],3.55 µM (active)
same,outcome,[10],inactive
O=C(O)[C@H](CC(=O)N1C[C@H]2CCCC[C@H]2C1)Cc1ccccc1,Potency,[1],inactive
same,Potency,[2],inactive
same,Potency,[3],inactive
same,outcome,[4],inactive
same,Potency,[5],inactive
same,outcome,[6],inactive
Nc1ccn([C@H]2O[C@H](CO)[C@@H](O)C2(F)F)c(=O)n1,Potency,[2],inactive
CC1(C)[C@@H](O[C@H]2O[C@H](C(=O)O)[C@@H](O)[C@H](O)[C@H]2O[C@@H]2O[C@H](C(=O)O)[C@@H](O)[C@H](O)[C@H]2O)CC[C@]2(C)[C@H]3C(=O)C=C4[C@@H]5C[C@@](C)(C(=O)O)CC[C@]5(C)CC[C@@]4(C)[C@]3(C)CC[C@@H]12,Potency,[3],inactive
same,outcome,[4],inactive
same,outcome,[6],inactive
COc1cc(NC(C)CCCN)c2ncccc2c1 (stereo not drawn),Potency,[2],inactive
CCNC(=O)[C@H]1O[C@@H](n2cnc3c(N)nc(NCCc4ccc(CCC(=O)O)cc4)nc32)[C@H](O)[C@@H]1O,Potency,[1],inactive
same,Potency,[2],inactive
same,Potency,[3],inactive
same,outcome,[4],inactive
same,Potency,[5],inactive
same,outcome,[6],inactive
Nc1ccc(O)c(C(=O)O)c1,Potency,[2],inactive
CCCCCCCCCCCCCCCCCC(=O)O,Potency,[1],inactive
same,Potency,[2],inactive
same,outcome,[10],inactive
O=C1C(SCCO)=C(SCCO)C(=O)c2ccccc21,Potency,[2],inactive
O=C(Nc1ccc2[nH]ncc2c1)C1CCC1,Potency,[1],inactive
same,Potency,[2],inactive
same,Potency,[3],inactive
same,outcome,[4],inactive
same,Potency,[5],inactive
same,outcome,[6],inactive
CN1[C@@H]2CC[C@H]1CC(OC(=O)C(CO)c1ccccc1)C2 (stereo partly drawn),Potency,[3],inactive
same,outcome,[4],inactive
same,Potency,[5],inactive
same,outcome,[6],inactive
